Screens deposited in PubChem BioAssay by National Center for Advancing Translational Sciences (NCATS).
IMPase inh = qHTS Assay for Identifying the Cell-Membrane Permeable IMPase Inhibitors. Inositol monophosphatase 1 (Rattus norvegicus), P97697. CHO-M1 cells, IP1 accumulation, HTRF TR-FRET ratio. inhibition (IP1 accumulation), % at 46.1 µM. 120,000 tested, under 10 active. AID 901, 2007; active = well fitted curve in the direction sought with a large enough effect in the signal ratio, not every such curve was filed as active; inconclusive = small, poorly fitted or top-dose-only effect, or a change in a side signal; inactive = no such curve, though single readings can be large or run the other way; the % refers to the signal ratio;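 also: cells stimulated with carbachol in lithium chloride buffer; plate controls were DMSO basal wells for no effect and reference inhibitor wells for full effect; higher means more IMPase inhibition seen as more IP1 and lower FRET ratio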
Target sequence (P97697 whole entry, looked up): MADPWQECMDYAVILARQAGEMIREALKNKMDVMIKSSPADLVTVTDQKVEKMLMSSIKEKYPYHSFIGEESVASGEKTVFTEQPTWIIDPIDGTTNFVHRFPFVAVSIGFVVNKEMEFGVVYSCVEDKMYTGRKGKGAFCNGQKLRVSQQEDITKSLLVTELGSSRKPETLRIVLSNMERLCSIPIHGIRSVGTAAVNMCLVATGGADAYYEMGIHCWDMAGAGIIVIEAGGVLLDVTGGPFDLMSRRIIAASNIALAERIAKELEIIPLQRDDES
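In this qHTS, compounds (final up to 46 uM) act on CHO-M1 cells that are then activated through the M1 receptor with carbachol, in pH 7.4 buffer containing 50 mM LiCl, for 30 min. IP1 accumulation is quantified by the IP-One immunoassay.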
PNC assembly inh = High Content Assay for Compounds that inhibit the Assembly of the Perinucleolar Compartment. PC3M PTB-GFP, PNC prevalence imaging, 16 h; active compounds read low. AID 2417, 2010. activity change (PNC), negative = inhibition, % at 10 µM. 140,000 compounds, 3.1% hits;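 active = readout at or below -70, meaning at least 70% loss of cells showing the perinucleolar compartment, a nuclear body marking cancer cells; inconclusive = readout between -30 and a set limit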;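 also: plate controls were DMSO wells for no effect and camptothecin positive control wells for full effect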
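Compounds are pinned in duplicate onto adhered PC3M cells stably expressing GFP-tagged PTB and incubated 16 h at 37 C. Cells are then fixed, nuclei stained with Hoechst, and PNC-positive cells counted.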
IMPase Li inh = qHTS Assay for Identifying the Cell-Membrane Permeable IMPase Inhibitors: Potentiation with Lithium. CHO-M1 cells, IP1 TR-FRET (IP-One), carbachol + lithium. Potency, µM (titrated, usually from 59.4 µM), for inactives: top-dose activity, negative = IMPase inhibition, most hits filed as inhibitors. 210,000 compounds, 0.35% hits; active = well fitted inhibition curve with a large enough effect; inconclusive = small, poorly fitted or top-dose-only effect; inactive = no such curve, though single readings can be large or run the other way;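 also: IP1 builds up when IMPase is blocked and the TR-FRET signal falls; potency is read from the fitted curve at half-maximal effect; plate controls were basal vehicle for no effect and high inhibitor control for full effect; nearly all actives have a fitted effect of over 50% in size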
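CHO cells stably expressing M1 receptor (2000/well, cultured 16–30 h) treated 30 min at 37C with compound plus low lithium. Cytosolic IP1 by TR-FRET (665/620 ratio and 620 channel) after 10 min lysis; AC50 by Hill fit.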
ALDH1A1 inh = qHTS Assay for Inhibitors of Aldehyde Dehydrogenase 1 (ALDH1A1). Purified ALDH1A1, NADH fluorescence, propionaldehyde substrate. Potency, µM (series often up to 75.3 µM), inactives show top-dose activity, negative = inhibition, hits mostly inhibitors. 220,000 compounds, 7.3% hits. AID 1030, 2008;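 also: potency is read from the fitted curve at half-maximal effect; plate controls were no enzyme wells and a reference inhibitor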
HPGD inh = qHTS Assay for Inhibitors of HPGD (15-Hydroxyprostaglandin Dehydrogenase). 15-hydroxyprostaglandin dehydrogenase [NAD(+)] (Homo sapiens), P15428. purified HPGD, NADH fluorescence kinetic, PGE2 substrate. Potency, µM, for the others: at the highest dose activity change, negative = inhibition, most hits filed as inhibitors. 150,000 compounds, 4.3% hits. AID 894, 2007; also: potency is read from the fitted curve at half-maximal effect
Target sequence (P15428 whole entry, looked up): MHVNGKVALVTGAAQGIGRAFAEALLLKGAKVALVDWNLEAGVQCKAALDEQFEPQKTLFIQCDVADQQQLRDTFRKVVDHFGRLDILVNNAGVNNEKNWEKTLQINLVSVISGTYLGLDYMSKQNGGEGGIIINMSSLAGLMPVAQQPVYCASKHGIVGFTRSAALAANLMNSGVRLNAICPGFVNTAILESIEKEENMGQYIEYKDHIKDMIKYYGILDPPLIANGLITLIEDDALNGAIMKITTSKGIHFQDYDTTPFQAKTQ
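20 nM HPGD preincubated 15 min at room temperature with compound in 50 mM Tris-HCl pH 8, 0.01% Tween 20. Started with 1 mM NAD+ and 30 uM prostaglandin E2; NADH fluorescence (360/450 nm) read 5 times over 30-s intervals, last minus first.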
Numbers without * were called inactive; ? = inconclusive; / = not tested or not shown; [ ] = another dose, or the depositor's remark. Hits are enriched below; roughly 11% of the tested compounds scored in any of these assays. Unless noted, calls follow the shape of the dose curve; as a rule, active = well fitted inhibition curve with a large enough effect (not every such curve was filed as active); inconclusive = small, poorly fitted or top-dose-only effect, or another doubt; inactive = no such curve, though single readings can be large or run the other way. Unless noted, % is scaled to controls: 0 for no effect and ±100 for the full control effect.

SMILES | IMPase inh | PNC assembly inh | IMPase Li inh | ALDH1A1 inh | HPGD inh
O=[N+]([O-])c1ccc(O)c(/C=N/n2cnnc2)c1 | 3.2 | 17.8 | -0.1% | 20µM* | -17.6%
Cc1onc(-c2ccccc2Cl)c1C(N)=O | -7.8 | -28.8 | 1.2%[38.3 µM] | 4.1% | -1.1%
C=CCC(C)(O)CCc1ccccc1 (centres undefined) | / | / | 11.0% | -0.5% | 2.5%
COC(=O)[C@@H]1[C@@H](C)N(CCc2cc(OC)c(OC)c(OC)c2)C(=O)N[C@H]1c1ccccc1 | / | / | 7.0% | 8.0%[13.5 µM] | -6.6%
O=C(N/N=C1/CCSC1)c1cccc([N+](=O)[O-])c1 | / | 2.4 | -4.4% | ? | -16.5%
COc1ccc(C(=O)NCc2nnc(SCC(=O)Nc3cccc(F)c3)o2)cc1 | / | / | 7.4% | 9.46µM* | /
N#CC(C#N)=C1c2cc(S(N)(=O)=O)ccc2-c2ccc(S(N)(=O)=O)cc21 | / | / | 12.3% | 7.94µM* | /
N/C(CCN1CCCCC1)=N/O | 6.6 | -4.2 | -4.2%[38.3 µM] | 6.1% | -5.1%
Cc1cc2ccccc2n1CCNC(=O)C(C)Oc1ccccc1 (centres undefined) | -20.3 | -108.4* | 10.4%[38.3 µM] | ? | -14.5%
O=C(c1csnn1)N1CCC2(CC1)CN(C(c1ccccc1)c1ccccc1)C2 | / | / | -2.8% | -6.6% | -3.1%
OC(CNCc1ccccc1Cl)C(F)(F)F (centres undefined) | / | / | -0.4% | -0.4% | /
C=CCn1c(-c2csc(-c3ccc(Cl)cc3)n2)n[nH]c1=S | -17.6 | ? | 5.6%[38.3 µM] | ? | -23.6%
C=CC[C@H]1CC(Cc2ccccc2)=C[C@H](CC=C)N1 | / | -80.8* | 7.2% | ? | -2.0%
CCCOC(=O)c1c(NC(=O)C2c3ccccc3Oc3ccccc32)sc2c1CCC(C)C2 (centres undefined) | 3.8 | / | / | / | /
Cc1ccc2c(c1)c1cccc3c1n2CCN3CCC(N)=O | 4.5 | -106.7* | 20.0%[38.3 µM] | ? | ?
CN(C)C(=O)c1ccc(-c2nccc(NCc3cccnc3)n2)cc1 | / | / | -5.0% | 1.8% | 14.1µM*
O=C(Nc1ccc2c(c1)OCO2)c1cc(-c2cccnc2)nc2ccccc12 | / | / | 11.5% | 7.94µM* | /
COC(=O)C1=C(C)N(C)C(=S)NC1c1c(OC)ccc2ccccc12 (centres undefined) | / | / | 9.5% | 4.1% | /
O=S(=O)(c1cccc2nsnc12)N1CCN(c2ccccc2F)CC1 | / | / | 9.1% | 22.4µM* | /
CCOc1ccc(C(=O)/C=C/c2ccc(SC)cc2)cc1 | -5.0 | 12.4 | 7.3%[38.3 µM] | -3.3% | -26.3%
CSCCC(NC(=O)c1ccccc1)C(=O)O (centres undefined) | / | / | 0.4% | 5.4% | /
O=Cc1ccc(-n2cc(C=O)c3ccccc32)cc1 | / | / | -2.0% | 11.2µM* | /
COc1ccc(/C=C2\SC(=O)NC2=S)cc1OC | / | -14.5 | 16.6% | 17.8µM* | 15.8µM*
Cc1ccc(-c2nn3c(C)nnc3s2)cc1NC(=O)c1ccc(-c2cccc(Cl)c2)o1 | -2.6 | -8.4 | 11.1%[38.3 µM] | ? | 22.4µM*
Cc1ccc(C(=O)NCCn2c(C)cc3ccccc32)cc1C | -12.7 | / | / | / | /
